Measured values as given in PubChem BioAssay.
The source made the active and inactive calls.

Tests used:
[1] = E. coli DRC41 culture turbidity changes, primary screen, E. coli filamentation inducer project, strain DRC41, OD650, 48 h (AID 1152);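 further: E. coli MC1000 strain DRC41 lacking acrAB efflux pump and sulA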; conditions: E. coli DRC41 (acrAB sulA), higher = more signal, called active from +8 up or from −8 down
[2] = small-molecule binders of probe aLefty1, primary screen, biochemical, small-molecule microarray, 635/667 nm fluorescence (AID 1153); conditions: higher = more signal;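 further: score merges spot fluorescence with signal-to-noise ratio from the scanned slide images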
[3] = PSAC antagonists in infected red cells, primary screen, cell-based, P. falciparum Indochina, OD700, 1 h (AID 1154); conditions: P. falciparum Indochina infected RBC osmotic lysis, higher = more signal, called active from +8 up or from −8 down
[4] = PSAC antagonists in infected red cells, primary screen, cell-based, P. falciparum Indochina, OD700, 2 h (AID 1155);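 further: lysis reports solute entry through the parasite surface anion channel PSAC; channel blockers reduce lysis of infected cells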; conditions: P. falciparum Indochina infected erythrocytes, osmotic lysis OD700; higher = more signal, called active from +8 up or from −8 down
[5] = osmotic lysis modulators in infected erythrocytes, primary screen, PSAC antagonist project, cell-based, P. falciparum Indochina, OD700, 3 h (AID 1156); conditions: higher = more signal, called active from +8 up or from −8 down
[6] = PSAC antagonists in infected red cells, primary screen, cell-based, P. falciparum Indochina, OD700, 18 h (AID 1157); conditions: P. falciparum Indochina infected erythrocytes, osmotic lysis OD700, 18 h; higher = more signal, called active from +8 up or from −8 down
[7] = modulators of S6 phosphorylation in cells, primary screen, cell-based, A549, cytoblot, luminescence, serum-stimulated (AID 1158); conditions: A549 phospho-S6 cytoblot, 5 h, higher = more signal;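 further: serum-stimulated A549 lung adenocarcinoma cells; signal is phosphorylated S6 detected by cytoblot immunostaining with HRP secondary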
[8] = molecular target: NADPH oxidase 2 (Homo sapiens) (UniProt P04839); assay: NOX2-dependent H2O2 signal modulators, primary screen, NOX inhibitor project, cell-based, HEK293-NOX2, PMA-stimulated, Amplex Red fluorescence (AID 1159); conditions: 45 min, higher = more signal, called active from +8 up or from −8 down; further: test concentration not given here
[9] = molecular target: NADPH oxidase 4 (Homo sapiens) (UniProt Q9NPH5); assay: NOX4-dependent H2O2 signal modulators, primary screen, NOX inhibitor project, cell-based, HEK293-NOX4, tetracycline-induced, Amplex Red fluorescence (AID 1160); conditions: 45 min, higher = more signal, called active from +8 up or from −8 down
[10] = molecular target: NADPH oxidase 5 (Homo sapiens) (UniProt Q96PH1); assay: NOX5-dependent H2O2 signal modulators, primary screen, NOX inhibitor project, cell-based, HEK293-NOX5, Amplex Red fluorescence (AID 1161); conditions: HEK293-NOX5, ionomycin, 45 min, higher = more signal
[11] = A549 cell viability effects, profiling panel, calcein-AM fluorescence, 48 h, basal (AID 1162); conditions: higher = more signal; further: test concentration not given here
[12] = adipocyte viability effects, profiling panel, cell-based, 3T3-L1 adipocytes, calcein-AM fluorescence, 48 h, basal (AID 1163); conditions: 3T3-L1 adipocytes viability, higher = more signal; further: test concentration not given here
[13] = HepG2 cell viability effects, profiling panel, calcein-AM fluorescence, 48 h, basal (AID 1164); conditions: higher = more signal; further: test concentration not given here
[14] = MM1S cell viability effects, profiling panel, calcein-AM fluorescence, 48 h, basal (AID 1165); conditions: higher = more signal;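 further: viability of MM1S multiple myeloma cells under basal unstimulated conditions; test concentration not given here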
[15] = basal RPMI8226 viability, no added stimulus, profiling panel, cell-based, calcein-AM fluorescence, 48 h, PK04 Diversity Set (AID 1166); conditions: RPMI8226 myeloma viability, higher = more signal;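 further: cells grown under basal conditions without added stimulus; test concentration not given here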
[16] = basal HepG2 mitochondrial membrane potential changes, profiling panel, cell-based, JC-1 fluorescence, 24 h, 100 nL compound (AID 1167); conditions: higher = more signal; further: test concentration not given here
[17] = basal 3T3-L1 adipocyte mitochondrial potential changes, profiling panel, cell-based, JC-1 fluorescence, 3T3-L1 adipocytes, 24 h, 100 nL compound (AID 1168); conditions: JC-1 mitochondrial fluorescence, higher = more signal, called active from +8 up or from −8 down; further: test concentration not given here
[18] = basal RPMI8226 mitochondrial membrane potential changes, profiling panel, cell-based, JC-1 fluorescence, 24 h, 100 nL compound (AID 1169); conditions: RPMI8226 myeloma, JC-1 mitochondrial potential fluorescence, higher = more signal; further: test concentration not given here
[19] = basal MM1S mitochondrial membrane potential changes, profiling panel, cell-based, JC-1 fluorescence, 24 h, 100 nL compound (AID 1170); conditions: higher = more signal; further: test concentration not given here
[20] = A549 lung cancer cell viability effects, profiling panel, resazurin fluorescence, 24 h, PK04 Diversity Set (AID 1171); conditions: higher = more signal, called active from +8 up or from −8 down; further: test concentration not given here

NADPH oxidase 4 (Homo sapiens), sequence (Q9NPH5 whole entry, looked up): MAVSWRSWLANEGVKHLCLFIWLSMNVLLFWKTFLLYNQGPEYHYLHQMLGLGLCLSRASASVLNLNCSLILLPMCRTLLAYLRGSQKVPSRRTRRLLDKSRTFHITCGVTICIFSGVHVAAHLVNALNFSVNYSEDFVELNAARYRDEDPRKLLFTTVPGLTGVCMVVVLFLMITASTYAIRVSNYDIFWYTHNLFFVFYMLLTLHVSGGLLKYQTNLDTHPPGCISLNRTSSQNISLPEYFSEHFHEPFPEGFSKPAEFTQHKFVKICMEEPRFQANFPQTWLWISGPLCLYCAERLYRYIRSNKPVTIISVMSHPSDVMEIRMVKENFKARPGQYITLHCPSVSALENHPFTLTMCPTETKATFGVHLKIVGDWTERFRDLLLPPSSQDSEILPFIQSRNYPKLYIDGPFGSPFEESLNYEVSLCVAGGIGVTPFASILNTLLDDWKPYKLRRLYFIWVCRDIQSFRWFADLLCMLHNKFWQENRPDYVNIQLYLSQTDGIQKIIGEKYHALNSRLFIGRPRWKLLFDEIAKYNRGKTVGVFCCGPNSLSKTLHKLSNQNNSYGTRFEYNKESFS
NADPH oxidase 5 (Homo sapiens), sequence (Q96PH1 whole entry, looked up): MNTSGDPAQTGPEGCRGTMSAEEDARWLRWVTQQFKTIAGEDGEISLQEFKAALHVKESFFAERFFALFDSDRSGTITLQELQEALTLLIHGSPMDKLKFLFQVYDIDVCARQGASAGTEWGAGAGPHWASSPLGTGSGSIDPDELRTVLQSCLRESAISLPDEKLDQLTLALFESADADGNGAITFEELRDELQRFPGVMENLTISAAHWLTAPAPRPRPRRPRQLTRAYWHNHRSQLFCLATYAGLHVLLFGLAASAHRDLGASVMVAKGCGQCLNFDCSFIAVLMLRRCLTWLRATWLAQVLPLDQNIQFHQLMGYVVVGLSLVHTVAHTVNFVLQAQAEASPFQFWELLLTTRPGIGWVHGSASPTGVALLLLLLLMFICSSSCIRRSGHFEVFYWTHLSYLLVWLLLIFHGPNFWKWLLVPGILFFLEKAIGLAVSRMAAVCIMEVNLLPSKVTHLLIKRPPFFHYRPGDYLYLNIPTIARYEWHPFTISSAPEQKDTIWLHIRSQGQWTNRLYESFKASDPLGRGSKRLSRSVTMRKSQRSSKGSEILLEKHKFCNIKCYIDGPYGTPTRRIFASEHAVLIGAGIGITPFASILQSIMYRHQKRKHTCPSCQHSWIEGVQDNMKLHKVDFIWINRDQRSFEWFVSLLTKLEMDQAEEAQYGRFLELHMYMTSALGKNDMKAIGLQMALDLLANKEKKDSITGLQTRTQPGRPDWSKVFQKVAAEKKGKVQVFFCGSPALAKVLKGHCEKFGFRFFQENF
NADPH oxidase 2 (Homo sapiens), sequence (P04839 whole entry, looked up): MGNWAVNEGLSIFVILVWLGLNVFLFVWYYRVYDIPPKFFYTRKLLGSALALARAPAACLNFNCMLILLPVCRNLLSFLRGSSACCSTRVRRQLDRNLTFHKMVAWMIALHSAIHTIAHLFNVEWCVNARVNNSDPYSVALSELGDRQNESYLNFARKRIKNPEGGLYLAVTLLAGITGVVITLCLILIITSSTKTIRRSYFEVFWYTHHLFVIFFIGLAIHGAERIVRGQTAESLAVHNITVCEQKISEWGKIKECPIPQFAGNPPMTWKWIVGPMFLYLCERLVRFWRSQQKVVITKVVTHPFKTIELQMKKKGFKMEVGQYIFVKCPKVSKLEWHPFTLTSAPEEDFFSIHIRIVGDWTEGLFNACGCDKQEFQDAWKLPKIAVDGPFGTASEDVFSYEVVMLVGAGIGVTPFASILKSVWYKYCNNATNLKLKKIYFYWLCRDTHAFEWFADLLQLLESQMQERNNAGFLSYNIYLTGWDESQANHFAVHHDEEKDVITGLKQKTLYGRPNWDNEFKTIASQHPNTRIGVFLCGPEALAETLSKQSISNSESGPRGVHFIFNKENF

CN(C)C(=O)[C@@]1(Cc2ccccc2CN=[N+]=[N-])N=C(c2ccc(OCCCO)cc2)O[C@H]1c1ccccc1N=[N+]=[N-]
z-score [1]: -0.383 (inactive)
composite z-score [2]: 1.48
z-score [3]: 29.9 (active)
z-score [4]: 26.7 (active)
z-score [5]: 2.61 (inactive)
z-score [6]: 6.04 (inactive)
z-score [7]: 1.76
z-score [8]: -3.42 (inactive)
z-score [9]: -0.18 (inactive)
z-score [10]: -2.56
z-score [11]: -1.63
z-score [12]: 2
z-score [13]: -2.15
z-score [14]: -3.03
z-score [15]: -3.98
z-score [16]: 0.129
z-score [17]: -0.052 (inactive)
z-score [18]: -1.08
z-score [19]: -0.796
z-score [20]: -2.09 (inactive)

CCCC=C(CCC)[C@@H](NS(=O)(=O)c1ccc(C(F)(F)F)cc1)c1ccccc1
z-score [1]: -2.49 (inactive)
composite z-score [2]: 0.379
z-score [3]: 0.669 (inactive)
z-score [4]: 0.546 (inactive)
z-score [5]: 0.248 (inactive)
z-score [6]: 0.567 (inactive)
z-score [7]: -0.286
z-score [8]: -0.832 (inactive)
z-score [9]: -1.74 (inactive)
z-score [10]: 2.42
z-score [11]: -0.511
z-score [12]: -0.217
z-score [13]: -0.832
z-score [14]: -0.266
z-score [15]: -1.86
z-score [16]: -4.98
z-score [17]: -0.61 (inactive)
z-score [18]: -0.519
z-score [19]: -1.51
z-score [20]: 0.221 (inactive)

O=C1[C@H]2C=C(I)[C@H](C[C@@H]2OCCOCCO)[C@@]12CO2
z-score [1]: -0.878 (inactive)
composite z-score [2]: -0.371
z-score [3]: -0.0899 (inactive)
z-score [4]: -0.122 (inactive)
z-score [5]: -0.321 (inactive)
z-score [6]: -0.235 (inactive)
z-score [7]: 0.0332
z-score [8]: 0.578 (inactive)
z-score [9]: 0.373 (inactive)
z-score [10]: -0.151
z-score [11]: -0.461
z-score [12]: -1.03
z-score [13]: -0.773
z-score [14]: -0.582
z-score [15]: -0.537
z-score [16]: -1.77
z-score [17]: -0.473 (inactive)
z-score [18]: -0.196
z-score [19]: -0.807
z-score [20]: 0.323 (inactive)

COCCCNC(=O)[C@@]1(CCC(=O)OC(C)(C)C)N=C(c2ccc(OCCCO)cc2)O[C@H]1c1ccccc1N=[N+]=[N-]
z-score [1]: 1.15 (inactive)
composite z-score [2]: 0.286
z-score [3]: 30.4 (active)
z-score [4]: 29.3 (active)
z-score [5]: 2.54 (inactive)
z-score [6]: 2.43 (inactive)
z-score [7]: -0.226
z-score [8]: -1.35 (inactive)
z-score [9]: 0.197 (inactive)
z-score [10]: -2.03
z-score [11]: 0.618
z-score [12]: 0.251
z-score [13]: 0.977
z-score [14]: -1.21
z-score [15]: -1.16
z-score [16]: 1.74
z-score [17]: 3.98 (inactive)
z-score [18]: -1.15
z-score [19]: -0.386
z-score [20]: 1.38 (inactive)

CCCC[C@@H](O)C1=C(COC)C[C@H]2C(=O)N(C)C(=O)[C@H]2[C@H]1CO
z-score [1]: 2.54 (inactive)
composite z-score [2]: 0.218
z-score [3]: -0.179 (inactive)
z-score [4]: -1.31 (inactive)
z-score [5]: -1.12 (inactive)
z-score [6]: -2.19 (inactive)
z-score [7]: 1.59
z-score [8]: -0.342 (inactive)
z-score [9]: 0.564 (inactive)
z-score [10]: 0.819
z-score [11]: 1.28
z-score [12]: 1.13
z-score [13]: 1.48
z-score [14]: -0.211
z-score [15]: 0.536
z-score [16]: 1.23
z-score [17]: -0.987 (inactive)
z-score [18]: 0.335
z-score [19]: -1.98
z-score [20]: 0.368 (inactive)

Cc1ccc(F)cc1S(=O)(=O)N[C@@H]1CCN(Cc2ccc(Br)cc2)C1
z-score [1]: -1.98 (inactive)
composite z-score [2]: -0.0099
z-score [3]: 2.63 (inactive)
z-score [4]: 1.24 (inactive)
z-score [5]: 0.759 (inactive)
z-score [6]: 0.55 (inactive)
z-score [7]: -0.166
z-score [8]: -0.955 (inactive)
z-score [9]: -0.846 (inactive)
z-score [10]: -2.15
z-score [11]: -0.0023
z-score [12]: -1.01
z-score [13]: -0.65
z-score [14]: -1.24
z-score [15]: -1.29
z-score [16]: 0.261
z-score [17]: 0.0995 (inactive)
z-score [18]: -0.645
z-score [19]: -0.555
z-score [20]: 0.728 (inactive)

CCCC=C(CCC)[C@@H](NC(=O)C(C)(C)C)c1ccc(C(=O)OC)cc1
z-score [1]: -1.31 (inactive)
composite z-score [2]: 0.666
z-score [3]: 0.494 (inactive)
z-score [4]: 0.889 (inactive)
z-score [5]: -1.28 (inactive)
z-score [6]: 1.21 (inactive)
z-score [7]: 0.0791
z-score [8]: -0.129 (inactive)
z-score [9]: 0.624 (inactive)
z-score [10]: 2.5
z-score [11]: -1.01
z-score [12]: -0.886
z-score [13]: -0.47
z-score [14]: -0.695
z-score [15]: -2.08
z-score [16]: 3.69
z-score [17]: -0.614 (inactive)
z-score [18]: -0.118
z-score [19]: -0.459
z-score [20]: 0.821 (inactive)

C=C[C@@H](CO)N(Cc1ccc(OC)cc1)S(=O)(=O)c1ccc(Br)cc1
z-score [1]: 1.77 (inactive)
composite z-score [2]: -0.639
z-score [3]: 2.48 (inactive)
z-score [4]: -0.457 (inactive)
z-score [5]: -1.21 (inactive)
z-score [6]: -1.1 (inactive)
z-score [7]: 1.66
z-score [8]: -1.84 (inactive)
z-score [9]: 0.114 (inactive)
z-score [10]: -1.26
z-score [11]: 1.49
z-score [12]: 0.773
z-score [13]: 0.349
z-score [14]: 1.39
z-score [15]: 0.613
z-score [16]: 0.622
z-score [17]: 2.05 (inactive)
z-score [18]: 0.359
z-score [19]: -0.159
z-score [20]: 1.23 (inactive)
